PubChem BioAssay AID1345085 (National Center for Advancing Translational Sciences (NCATS), 2018)
Results filed as inconclusive are left out. Active and inactive are the calls of the source. The call rests on the fitted dose curve; in most records, active means well fitted cell-killing curve with a large enough effect; inconclusive means small, poorly fitted or top-dose-only effect, or effect the other way; inactive means no such curve, though single readings can be large or run the other way.

test system: Hek293T; experiment: Confirmatory qHTS for gynecologic anti-cancer compounds from libraries of approved drugs and bioactive compounds; conditions: gynecologic cancer cell panel viability, ATPlite luminescence, 48 h; series mostly up to 57.6 µM; further: nearly all actives have a fitted effect of over 55% in size
Outline: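 Cells (1,000/well) plated 16 h, then exposed 48 h at 37 °C to 11 concentrations (1:3) from 57.5 uM to 0.977 nM. Viability by ATPlite luminescence after 15 min; IC50 derived, with HEK 293T used for selectivity index.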
Potency means the concentration at half of the fitted maximal effect.

SMILES | Potency
C[C@H]1CCC/C=C/C2C[C@H](O)C[C@H]2[C@H](O)/C=C/C(=O)O1 (stereo partly drawn) | 1090 nM (active)
CCNC(=O)C[C@@H]1N=C(c2ccc(Cl)cc2)c2cc(OC)ccc2-n2c(C)nnc21 | inactive
C=C(C)[C@H]1Cc2c(ccc3c2O[C@@H]2COc4cc(OC)c(OC)cc4[C@@H]2C3=O)O1 | 432 nM (active)
